These results are taken from PubChem BioAssay (Tox21).

The structures appear in SMILES notation. Values without a mark were called inactive. Inconclusive results are not listed. Entries that show only a call come without a potency. Active and inactive are the calls of the source. Unless noted, calls follow the shape of the full dose curve.

Sequence of Nuclear receptor subfamily 1 group I member 2 (Rattus norvegicus) (Q9R1A7 whole entry, looked up): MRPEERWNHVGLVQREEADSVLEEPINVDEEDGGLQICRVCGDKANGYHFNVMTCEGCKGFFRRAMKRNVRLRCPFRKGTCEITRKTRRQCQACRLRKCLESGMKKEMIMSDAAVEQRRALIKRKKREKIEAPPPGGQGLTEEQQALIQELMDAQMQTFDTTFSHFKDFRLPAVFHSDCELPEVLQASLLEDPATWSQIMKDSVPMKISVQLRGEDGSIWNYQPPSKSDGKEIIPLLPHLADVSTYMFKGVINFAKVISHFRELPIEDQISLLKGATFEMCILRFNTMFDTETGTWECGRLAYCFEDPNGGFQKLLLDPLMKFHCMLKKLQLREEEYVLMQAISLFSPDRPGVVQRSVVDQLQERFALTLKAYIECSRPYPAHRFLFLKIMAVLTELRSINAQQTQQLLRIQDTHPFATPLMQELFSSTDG
Sequence of Acetylcholinesterase (Homo sapiens) (P22303 whole entry, looked up): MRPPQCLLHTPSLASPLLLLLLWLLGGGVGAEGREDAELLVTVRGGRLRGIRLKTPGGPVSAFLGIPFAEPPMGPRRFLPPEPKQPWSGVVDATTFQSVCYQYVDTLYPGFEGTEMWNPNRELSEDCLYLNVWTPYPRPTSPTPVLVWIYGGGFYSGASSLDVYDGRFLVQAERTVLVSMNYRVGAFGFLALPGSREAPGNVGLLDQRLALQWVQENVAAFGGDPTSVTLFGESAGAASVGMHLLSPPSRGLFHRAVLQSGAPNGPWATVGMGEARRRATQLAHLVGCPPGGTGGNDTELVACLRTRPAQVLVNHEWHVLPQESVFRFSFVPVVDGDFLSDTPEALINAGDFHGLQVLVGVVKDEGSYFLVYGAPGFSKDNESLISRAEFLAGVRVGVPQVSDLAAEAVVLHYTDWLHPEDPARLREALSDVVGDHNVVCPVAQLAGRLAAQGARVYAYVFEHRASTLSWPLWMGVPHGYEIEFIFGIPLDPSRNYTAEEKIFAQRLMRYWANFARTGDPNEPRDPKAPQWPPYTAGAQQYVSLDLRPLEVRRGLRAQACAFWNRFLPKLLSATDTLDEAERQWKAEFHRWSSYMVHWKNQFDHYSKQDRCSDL

The first experiment concerns the target Nuclear receptor subfamily 1 group I member 2 (Rattus norvegicus) (UniProt Q9R1A7). Description: Rat pregnane X receptor (rPXR) activation by small molecules, qHTS assay (AID 1346983; active = well fitted curve in the direction sought with a large enough effect in the repeat runs; an effect the other way counts as inactive or inconclusive; also: nearly all actives have a fitted effect of over 20% in size). To be noted: rPXR luciferase reporter cells, One-Glo luminescence, 24 h; hits give high values. In a few lines: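 Luminescent readout (One-Glo luciferase, 30 min room temperature) followed 24 hr compound treatment at 37 C of rPXR cells plated 2,000 per well and preincubated 5hr; qHTS format with compounds delivered in DMSO.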
For orientation: In qHTS, concentration-response curves come from the screen itself.
Take `O=C(NC(O)C(Cl)(Cl)Cl)NC(O)C(Cl)(Cl)Cl` (configuration not stated): the max activation was -0.374%.
Regarding `C[C@]12C=CC(=O)C=C1CC[C@@H]1[C@@H]2CC[C@@]2(C)[C@H]1CC[C@]2(C)O`, the max activation is -4.23%.
Same read-out and setting: under `ClC1=C(Cl)C2(Cl)C(CBr)CC1(Cl)C2(Cl)Cl` (configuration not stated) stands 0.545%; under `C=C1CC[C@@]2(O)[C@H]3Cc4ccc(O)c5c4[C@@]2(CCN3CC2CC2)[C@H]1O5`, 0.729%.

The next experiment has as its target Nuclear receptor subfamily 1 group I member 2 (Homo sapiens) (UniProt O75469). The experiment can be described thus: Human pregnane X receptor (PXR) activation by small molecules, qHTS assay (AID 1346985; active = well fitted curve in the direction sought with a large enough effect in the repeat runs; an effect the other way counts as inactive or inconclusive; also: nearly all actives have a fitted effect of over 40% in size). To be noted: DPX-2 HepG2 CYP3A4-luciferase, 24 h; series mostly up to 38.3 µM. An outline of the steps: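 DPX-2 cells (HepG2 co-transfected with a PXR response element and a CYP3A4-promoter luciferase construct) were seeded at 2,000 per well, rested 5 hr at 37C, then exposed to DMSO-dissolved compounds for 24 hr. Activation was read as luciferase luminescence.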
On to `O=C(NC(O)C(Cl)(Cl)Cl)NC(O)C(Cl)(Cl)Cl` (configuration not stated), for which the Potency result is “inactive”.
On the same count and under the same terms, the value for `ClC1=C(Cl)C2(Cl)C(CBr)CC1(Cl)C2(Cl)Cl` (configuration not stated) was “inactive”; that for `C=C1CC[C@@]2(O)[C@H]3Cc4ccc(O)c5c4[C@@]2(CCN3CC2CC2)[C@H]1O5` was “inactive”.

A further experiment addresses Acetylcholinesterase (Homo sapiens) (UniProt P22303). The experiment can be described thus: Acetylcholinesterase (AChE) small molecule antagonists: colormetric cell-based qHTS assay (AID 1347395). Also: nearly all actives have a fitted effect of over 30% in size. To be noted: SH-SY5Y cells AChE activity, colorimetric (Ellman); series mostly up to 115 µM. An outline of the steps: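 Endogenous AChE of human neuroblastoma SH-SY5Y cells was measured with an Ellman-type DTNB/acetylthiocholine mix. Compound pretreatment lasted 30 min at 37 C; substrate reaction ran 90 min at 37 C.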
For the molecule `O=C(NC(O)C(Cl)(Cl)Cl)NC(O)C(Cl)(Cl)Cl` (configuration not stated), the Potency entry is “inactive”.
The same measure, in the same setting: under `CCCCS(=O)(=O)Cl` stands “inactive”.
Still for that read-out and setting: the value for `C[C@]12C=CC(=O)C=C1CC[C@@H]1[C@@H]2CC[C@@]2(C)[C@H]1CC[C@]2(C)O` was “inactive”; that for `O=c1[nH]c2ccccc2o1` was “inactive”.
Still for that read-out and setting: under `CCN(CCO)CCn1c(Cc2ccccc2)nc2c1c(=O)n(C)c(=O)n2C` stands “inactive”.
As for `CCCCCCCC(=O)Cl`, the Potency result was “inactive”.
The same measure, in the same setting: the value for `O=C(O)c1c(Cl)ccc2cc(Cl)cnc12` was “inactive”.
As to `c1cncc([C@@H]2CCCCN2)c1`, the Potency result is “inactive”.
For the molecule `CC(C)(C)NC[C@H](O)c1ccc(O)cc1Cl`, the Potency result is “inactive”.
Still for that read-out and setting: under `NC1(c2ccccc2)CCCCC1` stands “inactive”; under `CCN(CCO)CCO`, “inactive”; under `C[C@H](N)C(=O)c1ccccc1`, “inactive”.
Same read-out and setting: the value for `CCN[C@@H](C)Cc1ccccc1` was “inactive”.
Still for that read-out and setting: under `COc1ccc(C=O)cc1O` stands “inactive”.
Turning to `C=C1CC[C@@]2(O)[C@H]3Cc4ccc(O)c5c4[C@@]2(CCN3CC2CC2)[C@H]1O5`, the Potency result was “inactive”.
The same measure, in the same setting: under `C(COCC1CO1)OCC1CO1` (configuration not stated) stands “inactive”; under `COP(=O)(O)OC`, “inactive”.
On the same count and under the same terms, under `CCNc1nc(NCC)nc(SC)n1` stands “inactive”; under `CCOC(=O)Nc1cccc(OC(=O)Nc2ccccc2)c1`, “inactive”; under `BrCC1CO1` (configuration not stated), “inactive”.
Consider `COc1ccc(CN2CCNCC2)c(OC)c1OC`, for which the Potency entry was “inactive”.
The same measure, in the same setting: the value for `NNC(N)=O` was “inactive”; that for `OCC(Cl)CCl` (configuration not stated) was “inactive”.

The next experiment shares this target. Description: Acetylcholinesterase (AChE) small molecule antagonists: enzyme-based qHTS assay (AID 1347397). Also: nearly all actives have a fitted effect of over 55% in size. To be noted: Potency: AChE enzyme activity inhibition; outcome: AChE enzyme activity inhibition; series mostly up to 115 µM. In a few lines: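 First, recombinant human AChE (50 mU/mL as dispensed) received test compound or DMSO. Second, plates stood 30 min at room temperature. Third, DTNB and acetylthiocholine were added, followed by 10 min at room temperature and colorimetric detection.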
Regarding `O=C(NC(O)C(Cl)(Cl)Cl)NC(O)C(Cl)(Cl)Cl` (configuration not stated), the Potency entry was “inactive”.
With `CCCCS(=O)(=O)Cl`, the Potency result is “inactive”.
Same read-out and setting: under `C[C@]12C=CC(=O)C=C1CC[C@@H]1[C@@H]2CC[C@@]2(C)[C@H]1CC[C@]2(C)O` stands “inactive”; under `O=C(O)c1c(Cl)ccc2cc(Cl)cnc12`, “inactive”; under `c1cncc([C@@H]2CCCCN2)c1`, “inactive”.
On the same count and under the same terms, the value for `CC(C)(C)NC[C@H](O)c1ccc(O)cc1Cl` was “inactive”; that for `NC1(c2ccccc2)CCCCC1` was “inactive”.
On to `CCN(CCO)CCO`, for which the Potency result was “inactive”.
With `COC(=O)c1ccc(CBr)cc1`, the Potency entry is “inactive”.
The same measure, in the same setting: the value for `CC1N=C(N)OC1c1ccccc1` (configuration not stated) was “inactive”; that for `CCN[C@@H](C)Cc1ccccc1` was “inactive”.
The same measure, in the same setting: the value for `CC(=O)CN(CC(C)=O)N=O` was “inactive”; that for `COc1ccc(C=O)cc1O` was “inactive”.
Consider `C=C1CC[C@@]2(O)[C@H]3Cc4ccc(O)c5c4[C@@]2(CCN3CC2CC2)[C@H]1O5`, for which the Potency result was “inactive”.
Consider `C(COCC1CO1)OCC1CO1` (configuration not stated), for which the Potency result was “inactive”.
The same measure, in the same setting: under `COP(=O)(O)OC` stands “inactive”.
On the same count and under the same terms, the value for `CCNc1nc(NCC)nc(SC)n1` was “inactive”; that for `C[C@H](CN1CCOCC1)C(C(=O)N1CCCC1)(c1ccccc1)c1ccccc1` was “inactive”; that for `CCOC(=O)Nc1cccc(OC(=O)Nc2ccccc2)c1` was “inactive”.
Turning to `BrCC1CO1` (configuration not stated), the Potency result is “inactive”.
The same measure, in the same setting: the value for `COc1ccc(CN2CCNCC2)c(OC)c1OC` was “inactive”; that for `NNC(N)=O` was “inactive”; that for `[P]#[In]` was “inactive”.
Turning to `CCCC[N+](=O)[O-]`, the Potency entry is “inactive”.
Consider `OCC(Cl)CCl` (configuration not stated), for which the Potency result is “inactive”.

A further experiment has the same target. Description: Acetylcholinesterase (AChE) small molecule antagonists: fluorescence cell-based qHTS assay (AID 1347398). Also: nearly all actives have a fitted effect of over 50% in size. To be noted: SH-SY5Y cells; Potency: AChE activity; outcome: AChE activity; series mostly up to 115 µM. In a few lines: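 Homogeneous quantitative HTS format. SH-SY5Y cells seeded at 2,000 per well settle overnight at 37 C. Compound pretreatment runs 30 min (37 C, 5% CO2); substrate/probe mix then reacts 40 min at RT before reading 490/520 nm.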
For `O=C(NC(O)C(Cl)(Cl)Cl)NC(O)C(Cl)(Cl)Cl` (configuration not stated), the Potency result is “inactive”.
On the same count and under the same terms, under `CCCCS(=O)(=O)Cl` stands “inactive”.
`C[C@]12C=CC(=O)C=C1CC[C@@H]1[C@@H]2CC[C@@]2(C)[C@H]1CC[C@]2(C)O`: the Potency entry was “inactive”.
Regarding `O=c1[nH]c2ccccc2o1`, the Potency entry was “inactive”.
Still for that read-out and setting: the value for `CCN(CCO)CCn1c(Cc2ccccc2)nc2c1c(=O)n(C)c(=O)n2C` was “inactive”; that for `CCCCCCCC(=O)Cl` was “inactive”.
For the molecule `O=C(O)c1c(Cl)ccc2cc(Cl)cnc12`, the Potency entry is “inactive”.
Same read-out and setting: under `c1cncc([C@@H]2CCCCN2)c1` stands “inactive”.
On the same count and under the same terms, the value for `CC(C)(C)NC[C@H](O)c1ccc(O)cc1Cl` was “inactive”; that for `NC1(c2ccccc2)CCCCC1` was “inactive”; that for `CCN(CCO)CCO` was “inactive”.
Still for that read-out and setting: the value for `NNCc1ccccc1` was “inactive”; that for `C[C@H](N)C(=O)c1ccccc1` was “inactive”; that for `COC(=O)c1ccc(CBr)cc1` was “inactive”.
Consider `CC1N=C(N)OC1c1ccccc1` (configuration not stated), for which the Potency result is “inactive”.
Same read-out and setting: under `CCN[C@@H](C)Cc1ccccc1` stands “inactive”.
On the same count and under the same terms, the value for `CC(=O)CN(CC(C)=O)N=O` was “inactive”; that for `ClC1=C(Cl)C2(Cl)C(CBr)CC1(Cl)C2(Cl)Cl` (configuration not stated) was “inactive”.
For `COc1ccc(C=O)cc1O`, the Potency entry was “inactive”.
Same read-out and setting: the value for `C=C1CC[C@@]2(O)[C@H]3Cc4ccc(O)c5c4[C@@]2(CCN3CC2CC2)[C@H]1O5` was “inactive”.
For `C(COCC1CO1)OCC1CO1` (configuration not stated), the Potency result was “inactive”.
With `COP(=O)(O)OC`, the Potency entry was “inactive”.
For `CCNc1nc(NCC)nc(SC)n1`, the Potency result was “inactive”.
Consider `O=C(O)C(F)(F)C(F)(F)C(F)(F)C(F)(F)C(F)(F)C(F)(F)F`, for which the Potency result is “inactive”.
In the case of `CCOC(=O)Nc1cccc(OC(=O)Nc2ccccc2)c1`, the Potency result was “inactive”.
`BrCC1CO1` (configuration not stated): the Potency entry was “inactive”.
Consider `COc1ccc(CN2CCNCC2)c(OC)c1OC`, for which the Potency entry was “inactive”.
Regarding `NNC(N)=O`, the Potency entry is “inactive”.
On to `[P]#[In]`, for which the Potency entry is “inactive”.
Take `O=C(O)CBr`: the Potency entry was “inactive”.
On to `CCCC[N+](=O)[O-]`, for which the Potency result was “inactive”.
Turning to `OCC(Cl)CCl` (configuration not stated), the Potency entry is “inactive”.
